Source: PubChem BioAssay (NCATS)

Assay: qHTS profiling of the MIPE4 collection as inhibitors of Plasmodium falciparum (DD2) proliferation (AID 743345)
Settings: P. falciparum Dd2 in erythrocytes, SYBR Green DNA, 72 h; at 28.5 µM (top of the series) unless noted
In short: (§1)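 Erythrocytes infected with P. falciparum (0.3% parasitemia, 2.5% hematocrit) incubated with compounds 72 h at 37 C, 5% CO2. Lysis with saponin/Triton buffer containing SYBR Green I, overnight at room temperature in the dark; DNA fluorescence (485/535 nm) normalised to 0.29 uM artemisinin and DMSO.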
For O=c1ncn2nc(Sc3ccc(F)cc3F)ccc2c1-c1c(Cl)cccc1Cl, the parasite growth remaining, % of DMSO control (lower = more inhibition) was 76.3%.
Work on Cn1cc(-c2ccc3nnc(C(F)(F)c4ccc5ncccc5c4)n3n2)cn1 yielded a parasite growth remaining, % of DMSO control (lower = more inhibition) of 70.3%.
In the case of O=C(O)[C@@H](c1ccc(OCc2ccc3ccccc3n2)cc1)C1CCCC1, the parasite growth remaining, % of DMSO control (lower = more inhibition) is reported as 102%.
CCCCNc1cc(C(=O)O)cc(S(N)(=O)=O)c1Oc1ccccc1 gave a parasite growth remaining, % of DMSO control (lower = more inhibition) of 99.3%.
CCCC(CCC)C(=O)O gave a parasite growth remaining, % of DMSO control (lower = more inhibition) of 103%.
COc1ccc2nc(S(=O)Cc3ncc(C)c(OC)c3C)[nH]c2c1 (configuration not stated) gave a parasite growth remaining, % of DMSO control (lower = more inhibition) of 95%.
In the case of Oc1ccc(C2CNCCc3c2cc(O)c(O)c3Cl)cc1 (configuration not stated), the parasite growth remaining, % of DMSO control (lower = more inhibition) is reported as 65.8%.
For CCC(C)N(C)C(=O)c1cc2ccccc2c(-c2ccccc2Cl)n1 (configuration not stated), the parasite growth remaining, % of DMSO control (lower = more inhibition) was 83.4%.
Cc1[nH]c(=O)c(C#N)cc1-c1ccc2nccn2c1 showed a parasite growth remaining, % of DMSO control (lower = more inhibition) of 93.1%.
In the case of O=C(Nc1ccc(F)c(C(F)(F)F)c1)Nc1nnc(-c2ccncc2)s1, the parasite growth remaining, % of DMSO control (lower = more inhibition) is reported as 14.4%.
With COc1ccc2c3n(c(=NC(=O)c4cccnc4)nc2c1OC)CCN3 the parasite growth remaining, % of DMSO control (lower = more inhibition) was 10.1%.
In the case of O=C(Nc1cccnc1)N1CCC(Cc2cccc(Oc3ccc(C(F)(F)F)cn3)c2)CC1, the parasite growth remaining, % of DMSO control (lower = more inhibition) is reported as 52.2%.
CC(C)C[C@H](NC(=O)[C@@H](O)[C@H](N)Cc1ccccc1)C(=O)O gave a parasite growth remaining, % of DMSO control (lower = more inhibition) of 10.1%.
In the case of N#CC[C@H](C1CCCC1)n1cc(-c2ncnc3[nH]ccc23)cn1, the parasite growth remaining, % of DMSO control (lower = more inhibition) is reported as 64.4%.
With N#Cc1ccc(C(c2ccc(C#N)cc2)n2cncn2)cc1 the parasite growth remaining, % of DMSO control (lower = more inhibition) was 93.7%.
For COc1nc(-c2ccc3c(c2)OCO3)n(-c2ccc(NC(=O)CSc3ccccc3)cc2)n1, the parasite growth remaining, % of DMSO control (lower = more inhibition) was 86.8%.
CCC(=O)N[C@H]1CC[C@H](C(=O)N(C)c2ccc(-c3nc4ccccc4o3)cc2)C1 showed a parasite growth remaining, % of DMSO control (lower = more inhibition) of 65.1%.
For Nc1nccc(-c2ccc3noc(-c4ccc(Cl)cc4)c3c2)n1, the parasite growth remaining, % of DMSO control (lower = more inhibition) was 92.5%.
With Nc1ccc(S(=O)(=O)Nc2ccnn2-c2ccccc2)cc1 the parasite growth remaining, % of DMSO control (lower = more inhibition) was 103%.
CN(C)c1ccc(Nc2nc(N)n(C(=O)c3c(F)cccc3F)n2)cc1 showed a parasite growth remaining, % of DMSO control (lower = more inhibition) of 51.7%.

Assay: qHTS profiling of the MIPE4 collection as inhibitors of Plasmodium falciparum (DD2) proliferation (Rep 2) (AID 743346)
Settings: P. falciparum Dd2 in erythrocytes, SYBR Green DNA, 72 h; at 28.5 µM (top of the series) unless noted
In short: as §1
O=C(Nc1nc2ccccc2n1CCN1CCOCC1)c1cccc([N+](=O)[O-])c1 showed a parasite growth, % of control (lower = inhibition) of 17.9%.
For CCCC(CCC)C(=O)O, the parasite growth, % of control (lower = inhibition) was 148%.
Work on COc1ccc2nc(S(=O)Cc3ncc(C)c(OC)c3C)[nH]c2c1 (configuration not stated) yielded a parasite growth, % of control (lower = inhibition) of 72.1%.
Oc1ccc(C2CNCCc3c2cc(O)c(O)c3Cl)cc1 (configuration not stated) showed a parasite growth, % of control (lower = inhibition) of 14.2%.
With Cc1[nH]c(=O)c(C#N)cc1-c1ccc2nccn2c1 the parasite growth, % of control (lower = inhibition) was 113%.
Work on CCN(CC)CCCC(C)Nc1ccnc2cc(Cl)ccc12 (configuration not stated) yielded a parasite growth, % of control (lower = inhibition) of 15.1%.
In the case of CC(C)C[C@H](NC(=O)[C@@H](O)[C@H](N)Cc1ccccc1)C(=O)O, the parasite growth, % of control (lower = inhibition) is reported as 16%.
CCOC(=O)N1CCC(=C2c3ccc(Cl)cc3CCc3cccnc32)CC1 gave a parasite growth, % of control (lower = inhibition) of 28.5%.
For Nc1nccc(-c2ccc3noc(-c4ccc(Cl)cc4)c3c2)n1, the parasite growth, % of control (lower = inhibition) was 79.2%.
With Nc1ccc(S(=O)(=O)Nc2ccnn2-c2ccccc2)cc1 the parasite growth, % of control (lower = inhibition) was 86.8%.
CN(C)c1ccc(Nc2nc(N)n(C(=O)c3c(F)cccc3F)n2)cc1 showed a parasite growth, % of control (lower = inhibition) of 13.6%.
Compound NCCc1ccc(O)c(O)c1 has a parasite growth, % of control (lower = inhibition) of 39.7%.
